From PubChem BioAssay
Hits are enriched below; roughly 3.1% of the tested compounds scored in any of these assays.
TR SRC2 fluor cs: Texas Red fluorescence interference in TRb-SRC2 counter-screen. TRb/SRC2 Texas Red total fluorescence interference. Potency, µM (doses to about 106 µM), for the others: at the top dose fluorescence change, negative = quenching. 0.29% of 280,000 active. AID 1479; active = well fitted curve in either direction with a large enough effect; inconclusive = small, poorly fitted or top-dose-only effect
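Human TRβ ligand-binding domain (0.6 uM) and Texas Red SRC2 peptide (20 nM) in Tris buffer with 1 uM T3 and 5% DMSO were incubated with pinned compound for 5 hr at ambient temperature. Total fluorescence was computed as S + 2P (555/632 nm).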
Tau fibril FP: tau fibrillization inhibition (FP). P10636. K18 P301L tau heparin fibrillization, Alexa594 FP, 6 h. Potency, µM (doses to about 57.7 µM), for inactives: at the highest dose activity, negative = inhibition, actives largely listed as inhibitors. 0.39% of 280,000 active. AID 1468; also: nearly all actives have a fitted effect of over 55% in size
Target sequence (P10636 561-689 P618L limits assumed): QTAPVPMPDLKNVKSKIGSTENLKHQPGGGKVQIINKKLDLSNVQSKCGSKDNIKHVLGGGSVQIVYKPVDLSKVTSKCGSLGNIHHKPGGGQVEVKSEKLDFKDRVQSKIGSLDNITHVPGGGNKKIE
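Read-out: fluorescence polarization of Alexa 594-labeled tau (0.24 uM), 555 nm excitation, 632 nm emission. Mixtures held 15 uM unlabeled K18 P301L, compound and 20 uM heparin, pH 7 acetate buffer, incubated 6 hr at 37 C.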
TRb SRC2 PPI: inhibitors of human thyroid hormone receptor beta-SRC2 interaction. P10828. TRbeta-SRC2 peptide binding, fluorescence polarization; receptor liganded with 1 µM T3. Potency, µM (highest dose often 106 µM), inactives show top-dose activity change, negative = inhibition, actives largely listed as inhibitors. 0.065% of 280,000 active. AID 1469;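 also: plate controls were bound peptide for no effect and peptide without receptor for full effect; nearly all actives have a fitted effect of over 50% in size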
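Read-out is fluorescence polarization (555 nm excitation, 632 nm emission) of a Texas Red SRC2 coactivator peptide; loss of signal reflects blocked binding to human TRb ligand-binding domain in the presence of 1 uM T3.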
Tau fluor cs: counter-screen for tau fibril formation inhibitors; AID 1463; Potency, µM (series often up to 57.7 µM), without a hit: top-dose activity change, negative = decrease; 0.93% of 280,000 active; tau K18 P301L Alexa594 fluorescence, heparin fibrillization; also: nearly all actives have a fitted effect of over 55% in size
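Human K18 P301L tau (15 uM unlabeled plus 0.24 uM Alexa 594-labeled, final) in 100 mM sodium acetate pH 7 was mixed with compound and 20 uM heparin and incubated 6 hr at 37 C.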
Tau fibril ThT: inhibitors of human tau fibril formation, thioflavin T binding; P10636; recombinant tau K18 P301L (four-repeat tau fragment), heparin-induced fibrillization, ThT fluorescence; Potency, µM (highest dose often 57.4 µM), for the others: top-dose activity, negative = inhibition, most hits filed as inhibitors; 2.1% of 270,000 active; AID 1460; also: nearly all actives have a fitted effect of over 55% in size
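Heparin-induced (20 uM) aggregation of recombinant human K18 P301L tau, 15 uM unlabeled with 0.24 uM labeled, pH 7 acetate buffer, 6 hr at 37 C with compound. Fibrils quantified by 30 uM ThT fluorescence after 1 hr ambient incubation.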
GoLoco inh red: blocks human Gai1 binding to RGS12 GoLoco peptide, red readout | AID 880 | Potency, µM (top dose mostly 61.6 µM), for the others: at the highest dose activity, negative = inhibition, actives largely listed as inhibitors | Gai1:RGS12 GoLoco peptide FP, rhodamine, 10 min | 0.44% of 230,000 active; active = well fitted inhibition curve with a large enough effect, not every such curve was filed as active; inactive = no such curve, though single readings can be large or run the other way; also: nearly all actives have a fitted effect of over 30% in size
Target sequence (P63096 whole entry, looked up): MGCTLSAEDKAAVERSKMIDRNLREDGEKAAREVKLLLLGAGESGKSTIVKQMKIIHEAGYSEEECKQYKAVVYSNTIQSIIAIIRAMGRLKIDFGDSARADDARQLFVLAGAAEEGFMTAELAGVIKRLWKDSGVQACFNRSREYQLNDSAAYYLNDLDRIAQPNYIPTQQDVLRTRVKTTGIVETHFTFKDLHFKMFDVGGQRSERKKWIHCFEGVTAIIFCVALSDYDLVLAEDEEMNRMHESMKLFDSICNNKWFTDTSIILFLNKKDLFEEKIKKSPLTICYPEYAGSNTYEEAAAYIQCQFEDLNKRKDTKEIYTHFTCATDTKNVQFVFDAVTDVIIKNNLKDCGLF
An asterisk follows results filed as active; ? = inconclusive; . = no result given; [ ] = another dose, or the depositor's remark. Unless noted, calls follow the shape of the dose curve; as a rule, active = well fitted curve in the direction sought with a large enough effect; inconclusive = small, poorly fitted or top-dose-only effect, or another doubt; inactive = no such curve, though single readings can be large; an effect the other way counts as inactive or inconclusive. Unless noted, % is scaled to controls: 0 for no effect and ±100 for the full control effect; potency is read from the fitted curve at half-maximal effect.

SMILES | TR SRC2 fluor cs | Tau fibril FP | TRb SRC2 PPI | Tau fluor cs | Tau fibril ThT | GoLoco inh red
CSc1nc2ccc(NS(=O)(=O)c3cccc(Cl)c3Cl)cc2s1 | 1.1µM*[quencher] | -10% | -9%[53 µM] | -5% | 5% | 23%
O=C(CSc1ncnc2ccccc12)NCC(=O)c1ccccc1 | -6% | -5% | 9% | -10% | -11% | -16%
NS(=O)(=O)c1ccc(N=Nc2ccc(O)c(C(=O)O)c2)cc1 | . | . | . | . | . | -10%[14.2 µM]
COc1ccc(NC(=O)c2c(NCc3sccc3C)sc3c2CCCCC3)c(OC)c1 | -11% | ? | -2% | ? | 28µM* | .
O=C(N=Nc1c(O)[nH]c2ccccc12)c1cc(NS(=O)(=O)c2cccs2)cc(NS(=O)(=O)c2cccs2)c1 | -8% | ? | 14% | -19% | -5% | 2%
CCCCOc1[nH]c2nc(-c3ccco3)n(Cc3ccco3)c(=N)c2c1C#N | -5% | -11% | -14% | ? | 22µM* | -1%
COc1ccc2oc(=O)c(C(=O)NCCc3c(C)[nH]c4c(C)cccc34)cc2c1 | ? | 11% | 8% | 16µM*[quencher] | ? | .
S=C(NCCc1c[nH]c2ccccc12)NC1CC1 | -2% | 4% | -6% | -16% | ? | 5%
Oc1ccc(-c2csc(Nc3ncccn3)n2)cc1O | -4% | 18% | -1% | ? | 11µM* | 11%
COC(=O)C1=C(C)Nc2nc3ccccc3n2C1c1ccccc1F (centres undefined) | -3% | 0% | -8% | -5% | 0% | 0%
CCN(CC)C(=O)c1ccc(/C=C/c2c[nH]c3ccccc23)[n+](C)c1 | -1% | -3% | 5% | 2% | -18% | 46%
COC(=O)C(CC(C)C)NC(=O)C(N)Cc1ccccc1 (centres undefined) | -2% | -5% | 1% | 2% | 3% | -9%
Cc1ccnc(NC(=O)C2CCCN(S(=O)(=O)c3cnc[nH]3)C2)c1 (centres undefined) | 0% | 4% | -2% | -1% | -9% | 6%
CC(C)(C)OC(=O)N1CCC[C@H]1C(=O)NCC1CCC(C(=O)O)CC1 (some centres undefined) | -3% | 2% | 0% | 0% | 1% | -2%
Cc1nnsc1C(=O)NNS(=O)(=O)c1ccccc1 | -1% | -1% | -12% | 3% | -3% | -8%
COc1cc(NC(=O)c2cnc(N)s2)cc(C(=O)Nc2cccc(C(F)(F)F)c2)c1 | 0% | ? | -7% | -29% | 0% | 6%
Cc1cc(=O)[nH]c(N/N=C/C2=C(N3CCOCC3)C(=C\c3ccc(Cl)cc3)/CC2)n1 | 0% | 2% | 7% | -14% | 22µM* | 17%
Cc1ncsc1C(=O)N1N=C2/C(=C/c3ccc(N4CCOCC4)cc3)CCCC2C1c1ccc(N2CCOCC2)cc1 (centres undefined) | 0% | 5% | -6% | -22% | 14µM* | 35%
COc1cc(C2C(C(N)=O)=C(C)Nc3nc(CCCO)nn32)cc(OC)c1OC (centres undefined) | 2% | 2% | 0% | -1% | -12% | -6%
N#CSCC(=O)c1cccc2ccccc12 | 3% | ? | 10% | -12% | 25µM* | 6%
CCCN(CCC)CCCNC(=O)Cn1ncc2c3ccccc3n(Cc3ccc(F)cc3)c2c1=O | -2% | 0% | 1% | 2% | 4% | .
Clc1ccc(-c2csc(N/N=C/c3ccc4c(c3)OCO4)n2)cc1 | -19% | -2% | -1% | 11µM*[quencher] | 8.9µM* | -5%
Fc1ccc(-c2cc(-c3ccc(F)cc3)c3c(n2)-c2cc(F)ccc2OC3)cc1 | 18µM*[quencher] | -9% | -3% | -6% | -1% | .
CN(C)c1ccc(/C=N/NC(=O)C(=O)/C=C2\NC3(CCCC3)Cc3ccccc32)cc1 | -2% | 7% | 2% | -10% | 2.2µM* | 34%
CCOc1ccc(NCc2cccn2-c2nnc(N3CCC(C(=O)NCCc4ccc(OC)c(OC)c4)CC3)s2)cc1 | 35µM*[quencher] | 9% | -8% | ? | ? | .
SMILES | TR SRC2 fluor cs | Tau fibril FP | TRb SRC2 PPI | Tau fluor cs | Tau fibril ThT | GoLoco inh red
S=C(NCCC(c1ccccc1)c1ccccc1)Nc1cccc(Cl)c1 | -1% | 14µM* | -15% | 7.1µM*[quencher] | 18% | 5%
O=S(=O)(Nc1cccc(F)c1)c1ccc2[nH]c3c(c2c1)CCCCC3 | -5% | ? | -3% | 8.9µM*[quencher] | ? | .
CCc1cc(C(=O)NC(C)c2ccccc2)no1 (centres undefined) | 1% | 2% | -5% | -1% | -2% | .
CCOc1ccc(-c2[nH]ncc2-c2ccc(OC)c(OC)c2)c(O)c1 | 0% | 1% | 7% | 1% | 9% | -10%
N#Cc1c(/N=C/c2cccs2)sc2c1CCC2 | 1% | -3% | -5% | -23% | 2.8µM* | -4%
O=C(Nc1ccc(Cl)cn1)c1ccc(-c2cc(Cl)ccc2Cl)o1 | 2% | ? | -1% | ? | 7.9µM* | .
COc1ccc(C2C(C#N)=C(SCC(=O)Nc3ccc(C)cc3)NC3=C2C(=O)CC(C)(C)C3)cc1 (centres undefined) | 1% | ? | -10% | ? | -11% | 1%
Cc1cnc(CNc2ccnc(-c3c(C)noc3C)n2)cn1 | . | . | . | . | . | -14%
C/C(=N/NC(=O)c1cc(-c2ccc(Cl)s2)[nH]n1)c1ccco1 | 2% | -22% | -3% | ? | . | 27%
O=C(O)CCCC(=O)Nc1ccc(N2CCCC2)cc1 | 0% | 1% | -3% | -3% | -15% | -12%
O=C(Cn1c(=O)n(Cc2ccc3c(c2)OCO3)c(=O)c2oc3ccccc3c21)Nc1ccccc1 | -1% | ? | 0% | -23% | ? | .
COc1ccc(SN=C2C(C)=CC(=O)C=C2C)cc1 | -2% | ? | 6% | ? | 2.8µM* | -4%
CC1(C)CC(=O)c2c(oc3cc(O)c(O)cc23)C1 | -5% | ? | 9% | ? | 28µM* | -20%
COc1ccc(-c2cc(C(F)(F)F)nc(NCc3ccccc3)n2)cc1 | -3% | ? | 3% | -28% | -12% | .
CCOC(=O)c1sc(NC(C)=O)cc1C | 1% | -6% | 0% | -2% | -4% | 8%
C/C(N)=C(/C#N)C(=O)COC(=O)c1cc(-c2cccc3ccccc23)nc2ccccc12 | -13% | 11µM* | -1% | ? | -3% | 4%
NC(=O)C1CCN(C2=C(NS(=O)(=O)c3ccc(Cl)cc3)C(=O)c3ccccc3C2=O)CC1 | -5% | ? | -2% | ? | 16µM* | -10%
O=C1/C(=C/c2ccncc2)CCC/C1=C\c1ccncc1 | -1% | 5µM* | -4% | -17% | 5µM* | -14%
CCOc1ccccc1N1C(=O)CC(Nc2ccc(N3CCOCC3)cc2)C1=O (centres undefined) | -4% | 2% | 1% | -5% | 3% | -27%
